Here are results for three molecules from ChEMBL document CHEMBL2218924, “A broad activity screen in support of a chemogenomic map for kinase signalling research and drug discovery” (Biochem J, 2013).

In general, residual activity refers to the signal under treatment as a percentage of the control signal.

Assay [1] deals with T1, Muscle, skeletal receptor tyrosine-protein kinase (Homo sapiens) (UniProt O15146).
T1 sequence (whole entry): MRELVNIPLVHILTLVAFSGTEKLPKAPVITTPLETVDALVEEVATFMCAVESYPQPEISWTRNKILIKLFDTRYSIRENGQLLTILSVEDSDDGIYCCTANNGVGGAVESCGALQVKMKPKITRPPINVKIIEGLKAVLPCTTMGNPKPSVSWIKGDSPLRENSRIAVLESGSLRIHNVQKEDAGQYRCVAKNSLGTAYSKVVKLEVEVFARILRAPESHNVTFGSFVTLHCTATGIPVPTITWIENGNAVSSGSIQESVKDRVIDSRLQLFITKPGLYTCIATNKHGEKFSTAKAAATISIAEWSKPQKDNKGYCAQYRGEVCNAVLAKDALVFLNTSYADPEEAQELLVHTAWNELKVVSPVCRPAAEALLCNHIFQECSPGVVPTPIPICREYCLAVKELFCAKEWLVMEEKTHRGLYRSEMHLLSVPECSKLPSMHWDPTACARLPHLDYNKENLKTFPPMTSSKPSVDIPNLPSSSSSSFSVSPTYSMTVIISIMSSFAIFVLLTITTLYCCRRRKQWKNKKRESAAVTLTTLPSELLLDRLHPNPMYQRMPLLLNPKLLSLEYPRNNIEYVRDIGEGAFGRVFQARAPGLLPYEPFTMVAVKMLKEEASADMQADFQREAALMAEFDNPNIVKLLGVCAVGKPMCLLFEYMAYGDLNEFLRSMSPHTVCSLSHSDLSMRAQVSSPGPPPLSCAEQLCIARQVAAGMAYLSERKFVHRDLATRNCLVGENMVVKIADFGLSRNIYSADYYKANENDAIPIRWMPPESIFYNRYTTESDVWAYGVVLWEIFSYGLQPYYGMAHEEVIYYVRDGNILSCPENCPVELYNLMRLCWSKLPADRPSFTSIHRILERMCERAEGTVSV
To be noted: at 1 µM.

Assay [2] concerns the target T1, Muscle, skeletal receptor tyrosine-protein kinase (Homo sapiens). As to conditions: at 10 µM.
The target in assay [3] is T2, Serine/threonine-protein kinase Nek11 (Homo sapiens) (UniProt Q8NG66).
T2 sequence (whole entry): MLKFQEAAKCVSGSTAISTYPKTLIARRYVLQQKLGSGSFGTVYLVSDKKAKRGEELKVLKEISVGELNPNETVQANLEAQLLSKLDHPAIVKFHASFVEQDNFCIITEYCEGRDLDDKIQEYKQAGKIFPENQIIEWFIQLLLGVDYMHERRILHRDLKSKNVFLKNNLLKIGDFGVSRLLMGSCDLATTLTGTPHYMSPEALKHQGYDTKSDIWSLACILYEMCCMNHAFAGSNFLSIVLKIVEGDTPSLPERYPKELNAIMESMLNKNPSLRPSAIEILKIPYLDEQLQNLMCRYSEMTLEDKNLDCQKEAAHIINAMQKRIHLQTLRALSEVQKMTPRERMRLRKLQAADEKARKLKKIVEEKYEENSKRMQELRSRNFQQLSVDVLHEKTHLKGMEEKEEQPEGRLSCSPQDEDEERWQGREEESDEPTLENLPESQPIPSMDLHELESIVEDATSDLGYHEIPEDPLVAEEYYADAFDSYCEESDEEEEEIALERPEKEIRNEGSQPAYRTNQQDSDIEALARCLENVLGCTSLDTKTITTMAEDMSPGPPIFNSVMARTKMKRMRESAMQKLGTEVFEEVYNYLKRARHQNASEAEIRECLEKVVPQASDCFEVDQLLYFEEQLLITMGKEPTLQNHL
As to conditions: at 1 µM.

The target in assay [4] is T2, Serine/threonine-protein kinase Nek11 (Homo sapiens). To be noted: at 10 µM.
Assay [5] deals with T3, Serine/threonine-protein kinase Nek2 (Homo sapiens) (UniProt P51955).
T3 sequence (whole entry): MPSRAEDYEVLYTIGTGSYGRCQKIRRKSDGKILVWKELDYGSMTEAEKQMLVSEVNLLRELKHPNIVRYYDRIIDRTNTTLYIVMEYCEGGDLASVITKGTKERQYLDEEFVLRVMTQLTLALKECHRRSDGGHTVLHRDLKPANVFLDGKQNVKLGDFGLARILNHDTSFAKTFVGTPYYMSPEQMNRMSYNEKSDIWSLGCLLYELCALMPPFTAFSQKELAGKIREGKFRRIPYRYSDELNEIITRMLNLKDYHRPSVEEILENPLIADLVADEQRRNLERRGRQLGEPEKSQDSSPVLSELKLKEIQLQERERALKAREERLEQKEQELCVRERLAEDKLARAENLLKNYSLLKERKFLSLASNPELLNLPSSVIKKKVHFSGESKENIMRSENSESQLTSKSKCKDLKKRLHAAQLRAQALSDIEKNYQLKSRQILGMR
As to conditions: at 1 µM.

The target of assay [6] is T3, Serine/threonine-protein kinase Nek2 (Homo sapiens). As to conditions: at 10 µM.
Assay [7] deals with T4, Serine/threonine-protein kinase Nek3 (Homo sapiens) (UniProt P51956).
T4 sequence (whole entry): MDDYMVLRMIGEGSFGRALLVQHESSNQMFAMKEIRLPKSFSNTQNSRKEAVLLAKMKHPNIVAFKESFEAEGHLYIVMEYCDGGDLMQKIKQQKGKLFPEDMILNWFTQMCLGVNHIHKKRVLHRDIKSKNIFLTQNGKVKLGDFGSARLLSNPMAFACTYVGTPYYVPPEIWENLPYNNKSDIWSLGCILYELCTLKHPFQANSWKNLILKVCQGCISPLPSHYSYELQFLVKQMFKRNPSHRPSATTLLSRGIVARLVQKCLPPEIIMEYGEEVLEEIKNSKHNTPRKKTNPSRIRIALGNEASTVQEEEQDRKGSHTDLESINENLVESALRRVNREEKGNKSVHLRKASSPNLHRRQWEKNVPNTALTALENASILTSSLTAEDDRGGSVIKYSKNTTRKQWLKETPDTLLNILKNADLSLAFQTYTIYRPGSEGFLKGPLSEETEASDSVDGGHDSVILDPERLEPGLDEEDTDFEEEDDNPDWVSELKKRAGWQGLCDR
To be noted: at 1 µM.

Assay [8] addresses T4, Serine/threonine-protein kinase Nek3 (Homo sapiens). As to conditions: at 10 µM.
For assay [9], the target named is Serine/threonine-protein kinase tousled-like 2 (Homo sapiens) (UniProt Q86UE8). As to conditions: at 1 µM.
Sequence of Serine/threonine-protein kinase tousled-like 2 (Homo sapiens) (Q86UE8 whole entry, looked up): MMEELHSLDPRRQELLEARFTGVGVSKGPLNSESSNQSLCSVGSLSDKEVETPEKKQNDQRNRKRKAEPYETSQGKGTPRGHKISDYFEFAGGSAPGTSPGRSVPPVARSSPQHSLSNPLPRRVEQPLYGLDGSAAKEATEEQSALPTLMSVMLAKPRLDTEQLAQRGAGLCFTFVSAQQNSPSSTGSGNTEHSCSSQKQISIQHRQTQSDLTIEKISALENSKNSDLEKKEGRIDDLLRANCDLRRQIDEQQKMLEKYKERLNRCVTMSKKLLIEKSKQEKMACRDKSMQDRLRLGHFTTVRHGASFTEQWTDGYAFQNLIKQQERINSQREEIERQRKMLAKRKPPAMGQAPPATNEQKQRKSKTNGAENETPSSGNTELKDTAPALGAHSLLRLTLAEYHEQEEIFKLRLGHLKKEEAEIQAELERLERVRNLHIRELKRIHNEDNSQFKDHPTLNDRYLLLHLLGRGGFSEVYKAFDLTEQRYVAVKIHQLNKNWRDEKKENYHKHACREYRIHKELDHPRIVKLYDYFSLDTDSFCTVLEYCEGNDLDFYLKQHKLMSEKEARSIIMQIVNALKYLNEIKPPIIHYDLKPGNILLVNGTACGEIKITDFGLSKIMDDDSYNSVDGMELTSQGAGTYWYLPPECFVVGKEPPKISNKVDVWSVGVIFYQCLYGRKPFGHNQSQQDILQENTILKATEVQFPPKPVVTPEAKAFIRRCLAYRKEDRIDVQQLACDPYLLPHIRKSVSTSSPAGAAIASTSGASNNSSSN
Assay [10] has the same target. To be noted: at 10 µM.
In assay [11] the target is T5, Testis-specific serine/threonine-protein kinase 1 (Homo sapiens) (UniProt Q9BXA7).
T5 sequence (whole entry): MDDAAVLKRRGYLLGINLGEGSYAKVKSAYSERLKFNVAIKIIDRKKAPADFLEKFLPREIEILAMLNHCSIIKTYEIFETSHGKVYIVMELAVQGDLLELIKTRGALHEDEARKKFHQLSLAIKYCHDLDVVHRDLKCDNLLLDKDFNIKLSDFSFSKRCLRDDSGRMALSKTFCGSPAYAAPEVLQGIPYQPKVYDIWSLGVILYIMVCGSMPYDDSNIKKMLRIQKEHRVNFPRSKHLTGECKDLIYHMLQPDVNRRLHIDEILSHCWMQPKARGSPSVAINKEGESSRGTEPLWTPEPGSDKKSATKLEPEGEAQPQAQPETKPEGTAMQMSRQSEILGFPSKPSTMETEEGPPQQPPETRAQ
To be noted: at 1 µM.

For assay [12], the target named is T5, Testis-specific serine/threonine-protein kinase 1 (Homo sapiens). To be noted: at 10 µM.
Assay [13] concerns the target T6, Testis-specific serine/threonine-protein kinase 2 (Homo sapiens) (UniProt Q96PF2).
T6 sequence (whole entry): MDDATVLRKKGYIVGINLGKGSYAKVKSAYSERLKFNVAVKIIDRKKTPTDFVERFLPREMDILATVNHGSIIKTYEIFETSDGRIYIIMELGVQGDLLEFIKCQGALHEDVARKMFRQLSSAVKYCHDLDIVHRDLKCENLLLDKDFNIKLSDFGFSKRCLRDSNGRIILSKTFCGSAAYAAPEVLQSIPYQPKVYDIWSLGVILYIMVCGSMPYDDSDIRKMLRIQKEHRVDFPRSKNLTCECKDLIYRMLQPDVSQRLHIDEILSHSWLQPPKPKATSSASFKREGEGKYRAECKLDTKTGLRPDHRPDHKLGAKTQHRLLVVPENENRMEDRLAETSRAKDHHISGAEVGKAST
As to conditions: at 10 µM.

Assay [14] concerns the target T7, Tyrosine-protein kinase Tec (Homo sapiens) (UniProt P42680).
T7 sequence (whole entry): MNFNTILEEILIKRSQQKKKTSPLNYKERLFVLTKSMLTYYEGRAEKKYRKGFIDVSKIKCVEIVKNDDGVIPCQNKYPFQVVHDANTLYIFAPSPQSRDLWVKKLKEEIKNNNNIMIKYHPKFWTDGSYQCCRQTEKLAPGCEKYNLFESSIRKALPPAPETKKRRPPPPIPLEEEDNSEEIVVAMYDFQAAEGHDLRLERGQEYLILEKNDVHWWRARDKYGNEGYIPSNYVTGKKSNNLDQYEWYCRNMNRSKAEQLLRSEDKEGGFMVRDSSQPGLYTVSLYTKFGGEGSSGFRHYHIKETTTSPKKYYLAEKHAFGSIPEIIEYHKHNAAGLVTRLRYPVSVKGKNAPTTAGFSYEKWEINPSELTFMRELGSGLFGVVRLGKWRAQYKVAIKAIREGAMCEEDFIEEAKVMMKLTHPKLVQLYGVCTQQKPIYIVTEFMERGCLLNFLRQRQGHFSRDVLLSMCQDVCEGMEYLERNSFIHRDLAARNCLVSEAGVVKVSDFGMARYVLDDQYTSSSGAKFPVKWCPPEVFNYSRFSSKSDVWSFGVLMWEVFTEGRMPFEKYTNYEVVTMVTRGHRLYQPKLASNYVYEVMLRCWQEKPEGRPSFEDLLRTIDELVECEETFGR
To be noted: at 1 µM.

Assay [15] has as its target T7, Tyrosine-protein kinase Tec (Homo sapiens). To be noted: at 10 µM.
Assay [16] concerns the target Angiopoietin-1 receptor (Homo sapiens) (UniProt Q02763). To be noted: at 1 µM.
For assay [17] the target is unchanged. To be noted: at 10 µM.
In assay [18] the target is High affinity nerve growth factor receptor (Homo sapiens) (UniProt P04629). To be noted: at 1 µM.
Sequence of High affinity nerve growth factor receptor (Homo sapiens) (P04629 33-796 limits assumed): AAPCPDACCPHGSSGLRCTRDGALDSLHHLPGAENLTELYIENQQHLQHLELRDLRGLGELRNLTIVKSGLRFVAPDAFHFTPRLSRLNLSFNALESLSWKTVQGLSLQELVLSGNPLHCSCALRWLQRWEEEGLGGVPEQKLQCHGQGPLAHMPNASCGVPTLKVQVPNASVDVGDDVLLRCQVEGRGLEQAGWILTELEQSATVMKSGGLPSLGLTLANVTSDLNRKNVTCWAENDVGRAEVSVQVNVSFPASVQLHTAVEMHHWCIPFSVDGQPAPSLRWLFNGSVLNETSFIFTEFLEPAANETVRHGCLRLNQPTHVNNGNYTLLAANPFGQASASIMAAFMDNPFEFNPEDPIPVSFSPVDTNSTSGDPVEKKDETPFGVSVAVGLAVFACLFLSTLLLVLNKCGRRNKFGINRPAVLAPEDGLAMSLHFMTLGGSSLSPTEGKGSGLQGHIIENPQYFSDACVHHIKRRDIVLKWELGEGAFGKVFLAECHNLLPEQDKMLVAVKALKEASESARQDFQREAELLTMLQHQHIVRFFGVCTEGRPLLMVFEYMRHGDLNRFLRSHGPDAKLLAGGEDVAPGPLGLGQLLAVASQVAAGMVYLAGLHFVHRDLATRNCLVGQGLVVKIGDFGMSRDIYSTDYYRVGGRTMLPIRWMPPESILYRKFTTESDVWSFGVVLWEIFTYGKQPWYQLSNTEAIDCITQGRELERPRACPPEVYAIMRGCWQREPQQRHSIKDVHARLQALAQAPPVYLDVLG
Assay [19] has the same target. As to conditions: at 10 µM.
Assay [20] deals with BDNF/NT-3 growth factors receptor (Homo sapiens) (UniProt Q16620). As to conditions: at 1 µM.
Sequence of BDNF/NT-3 growth factors receptor (Homo sapiens) (Q16620 32-822 limits assumed): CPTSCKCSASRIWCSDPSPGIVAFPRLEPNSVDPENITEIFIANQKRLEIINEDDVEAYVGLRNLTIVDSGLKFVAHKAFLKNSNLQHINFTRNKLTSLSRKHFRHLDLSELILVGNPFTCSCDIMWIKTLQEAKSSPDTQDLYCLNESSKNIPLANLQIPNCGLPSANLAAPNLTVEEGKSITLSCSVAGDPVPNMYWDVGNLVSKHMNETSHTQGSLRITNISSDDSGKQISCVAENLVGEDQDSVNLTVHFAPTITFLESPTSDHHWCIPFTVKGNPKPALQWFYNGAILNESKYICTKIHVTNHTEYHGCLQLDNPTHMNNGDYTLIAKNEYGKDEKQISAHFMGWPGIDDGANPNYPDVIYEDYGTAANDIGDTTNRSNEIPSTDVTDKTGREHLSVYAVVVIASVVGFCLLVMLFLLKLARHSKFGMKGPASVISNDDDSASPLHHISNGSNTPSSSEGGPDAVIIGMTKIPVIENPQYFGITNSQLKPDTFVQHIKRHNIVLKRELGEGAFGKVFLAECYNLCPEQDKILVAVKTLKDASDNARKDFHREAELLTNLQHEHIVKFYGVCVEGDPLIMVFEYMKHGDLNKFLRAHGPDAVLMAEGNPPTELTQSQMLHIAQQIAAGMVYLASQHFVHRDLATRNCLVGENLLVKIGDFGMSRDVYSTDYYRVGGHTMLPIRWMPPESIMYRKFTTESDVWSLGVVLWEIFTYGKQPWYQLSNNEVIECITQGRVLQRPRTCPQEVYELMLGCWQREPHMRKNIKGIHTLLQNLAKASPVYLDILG

Sequence of Angiopoietin-1 receptor (Homo sapiens) (Q02763 whole entry): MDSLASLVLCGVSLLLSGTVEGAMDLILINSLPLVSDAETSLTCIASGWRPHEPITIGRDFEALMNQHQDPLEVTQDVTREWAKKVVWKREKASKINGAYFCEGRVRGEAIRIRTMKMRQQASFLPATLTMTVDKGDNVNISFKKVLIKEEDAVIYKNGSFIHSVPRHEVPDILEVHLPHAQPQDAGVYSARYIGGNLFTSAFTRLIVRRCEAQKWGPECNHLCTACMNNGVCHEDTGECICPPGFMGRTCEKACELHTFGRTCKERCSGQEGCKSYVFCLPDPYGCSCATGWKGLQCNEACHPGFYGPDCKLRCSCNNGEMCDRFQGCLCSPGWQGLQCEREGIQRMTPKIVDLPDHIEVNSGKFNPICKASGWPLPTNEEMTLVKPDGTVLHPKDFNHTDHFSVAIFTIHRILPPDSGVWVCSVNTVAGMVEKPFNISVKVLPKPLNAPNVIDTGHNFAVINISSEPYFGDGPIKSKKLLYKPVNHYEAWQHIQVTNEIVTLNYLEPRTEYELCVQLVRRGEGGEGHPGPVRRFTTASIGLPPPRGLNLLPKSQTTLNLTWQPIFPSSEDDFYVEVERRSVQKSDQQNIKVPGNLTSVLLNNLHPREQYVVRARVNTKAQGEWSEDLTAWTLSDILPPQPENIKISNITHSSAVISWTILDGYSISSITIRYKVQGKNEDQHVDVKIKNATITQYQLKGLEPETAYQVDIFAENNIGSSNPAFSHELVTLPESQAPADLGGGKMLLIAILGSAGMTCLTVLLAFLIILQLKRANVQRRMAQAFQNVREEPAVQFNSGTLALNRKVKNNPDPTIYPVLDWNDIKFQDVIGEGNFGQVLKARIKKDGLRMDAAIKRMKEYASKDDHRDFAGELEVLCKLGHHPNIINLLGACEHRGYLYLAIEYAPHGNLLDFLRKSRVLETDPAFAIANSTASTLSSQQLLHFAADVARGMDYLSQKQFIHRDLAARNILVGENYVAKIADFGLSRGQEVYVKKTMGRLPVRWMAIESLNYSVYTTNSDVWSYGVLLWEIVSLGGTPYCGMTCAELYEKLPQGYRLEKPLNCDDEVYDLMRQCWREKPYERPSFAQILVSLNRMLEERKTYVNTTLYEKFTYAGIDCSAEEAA

For the molecule `O=c1cc(-c2cccc3c2Sc2ccccc2S3)oc(N2CCOCC2)c1`, the residual activity was 106% in assay [1]; 96% in assay [2]; 93% in [3]; 64% in assay [4]; 96% in [5]; 92% in [6]. The residual activity worked out at 92% in assay [7]; 99% in assay [8]; 96% in assay [9]; 96% in assay [10]; 92% in assay [11]; 98% in [12]. Moreover, the residual activity was 90% in [13]; 94% in [14]; 75% in assay [15]; 101% in [16]; 61% in [17]; 114% in assay [18]. In addition, the residual activity in assay [19] was found to be 95%; in assay [20], 75%.

Turning to `Nc1cccc(-c2cc3c(Oc4cccc(O)c4)ncnc3[nH]2)c1`, the residual activity came to 73% in assay [1]; 17% in assay [2]; 54% in assay [3]; 25% in assay [4]; 97% in [5]; 71% in assay [6]. The residual activity in assay [7] was found to be 42%; in [8] it was 23%; in assay [9], 90%; in assay [10] it was 87%; in assay [11] it was 101%; in [12], 71%. Moreover, the residual activity in assay [13] was determined as 78%; in assay [14] it was 17%; in assay [15], 0%; in [16] it was 18%; in [17], 1%; in [18] it was 61%. Moreover, the residual activity turned out to be 6% in [19] and 74% in assay [20].

Consider `C[C@@H](N)[C@H]1CC[C@H](C(=O)Nc2ccncc2)CC1`, for which the residual activity in assay [1] was 103%; in assay [2], 101%; in assay [3] it was 99%; in assay [4] it was 96%; in assay [5] it was 120%; in assay [6], 102%. In addition, the residual activity in assay [7] amounted to 120%; in assay [8] it was 120%; in assay [9], 93%; in assay [10] it was 94%; in assay [11], 97%; in assay [12] it was 90%. The residual activity in assay [13] was 99%; in assay [14], 83%; in [15], 98%; in [16], 84%; in assay [17], 78%; in assay [18] it was 112%. In addition, the residual activity was determined as 105% in assay [19] and 106% in assay [20].
